This note sets out measurements from PubChem BioAssay AID686978 (National Center for Advancing Translational Sciences (NCATS), 2013).

The whole screen tested about 420,000 compounds, of which about 64,000 (15%) were called active. Roughly 27% stayed inconclusive and do not appear here. Calls come from the whole dose curve; as a rule, active = well fitted inhibition curve with a large enough effect; inconclusive = small, poorly fitted or top-dose-only effect; inactive = flat fitted curve, though single readings scatter. Only a sample is shown. Where a call stands in place of a potency, no number is given.
Potency is the fitted concentration of half-maximal effect.

The experiment is described as follows: qHTS for Inhibitors of human tyrosyl-DNA phosphodiesterase 1 (TDP1): qHTS in cells in absence of CPT. Note: nearly all actives have a fitted effect of over 55% in size. To be noted: DT40 Tdp1-/- hTDP1 cells, no CPT, ATP luminescence, 48 h; activity change, negative = growth inhibition: at 46.2 µM (top of the series). An excerpt: Human tyrosyl-DNA phosphodiesterase 1 (TDP1) is a novel repair gene, and we propose to use it as a new target for anticancer drug development. TDP1 is not an essential protein, but under treatment with topoisomerase I poison (camptothecin: CPT), TDP1 works as a critical factor for cell survival. To directly identify novel TDP1 inhibitors active in a cellular environment, we have knocked-out the Tdp1 gene in chicken DT40 cells (Tdp1-/-) and generated a complemented counterpart cells that contains a stable transfection of the human TDP1 gene (Tdp1-/-;hTDP1 cells). For the primary screen, Tdp1-/-;hTDP1 cells will be exposed to small molecules in the presence or absence of CPT, and their growth kinetics will be evaluated after 48 hours by measuring ATP activity. […] The hit compounds will then be evaluated in the presence or absence of CPT using Tdp1-/- cells. […] In tertiary assays, biochemical gel-based assays will be used to assess whether the hit compounds specifically target TDP1.
To this end, we have screened this cell line against the MLSMR in two primary screens. In one screen we add CPT and in the other we screen in the absence of CPT; this AID represents the screen where CPT was absent.
NIH Chemical Genomics Center [NCGC]
NIH Molecular Libraries Probe Centers Network [MLPCN]
Assay Submitter (PI): Yves Pommier, NCI
DT40-hTDP1 cells without 20 nM Camptothecin (add 20 microL of DMSO in 1 L of cell culture medium) were dispensed at 400 cells/5microL/well in tissue culture treated 1536-well white wall/solid bottom assay plates (Greiner Bio-One North America, NC, U.S.A.) using a Multidrop Combi 8 channel dispenser (Thermo Fisher, Waltham, MA, USA). 23 nL compounds and controls were transferred using the pin tool (Kalypsys, San Diego, CA, USA) to the assay plates. The assay plates were then incubated at 37 masculineC for a minimum 48 hr. Three microL of Cell Titer Glo solution was added to the plates and incubated at RT in dark for 30 min. Luminescence was read using ViewLux (Perkin Elmer) with 1 sec exposure slow speed, high gain and 2x binning.
Turning to `Cc1ccnc(SCC(=O)Nc2cccc(S(=O)(=O)N3CCOCC3)c2)n1`, the Potency entry was “inactive”. On to `COc1cccc(COC(=O)C2CCN(S(=O)(=O)c3cccs3)CC2)c1OC`, for which the Potency entry is “inactive”. The same measure for `O=C(C1CCCO1)N1CCN(C(=O)C23CC4CC(CC(C4)C2)C3)CC1` (configuration not stated): “inactive”.

Regarding `C=C(C)CNC(=S)N/N=C/c1ccccc1OCC(=O)O`, the Potency result is “inactive”.

Take `c1ccc(C(=NNc2nc3ccccc3s2)c2ccccn2)cc1`: the Potency was 0.13 µM (active). With `CCc1ccc([C@@H]2CC(=O)[C@@H]3CN(S(=O)(=O)c4ccc(C)cc4)[C@H](c4ccc(Cl)cc4)C[C@@H]3N2S(=O)(=O)c2ccc(C)cc2)cc1` the entry was “inactive”; with `Cc1ccc(-c2cc(=O)c3ccc(Cl)cc3[nH]2)cc1`, “inactive”. The same measure for `Cc1cc(C)n2nc(C(=O)OCC(=O)N(CCC#N)c3ccc(F)cc3)nc2n1`: “inactive”; for `Cc1ccc(C(C(=O)NCC2CCCO2)N(C(=O)c2snc(C(N)=O)c2N)c2ccc(C(C)C)cc2)o1` (configuration not stated): 18.4 µM (active). With `Cc1ccc(NC(=O)CN2C(=O)NC(C)(c3ccc(Cl)cc3)C2=O)c(Br)c1` (configuration not stated) the entry was “inactive”; with `Cc1ccc(-c2onc(C)c2C)cc1S(=O)(=O)Nc1ccccn1`, “inactive”; with `O=C(CSc1ncccn1)NCCc1ccccc1`, “inactive”. Take `Cc1ccnc(NC(=O)CCNS(=O)(=O)c2ccc(C)c(C)c2)c1`: the Potency entry was “inactive”. As for `O=C(Nc1ccccc1F)C1C2C=CC3(O2)C1C(=O)N(c1cccnc1)C3C(=O)NC1CCCCC1` (configuration not stated), the Potency result is “inactive”. With `COc1ccc(CNc2ncncc2-c2ccccc2C)c(OC)c1` the entry was “inactive”. In the case of `CCOc1ccccc1-c1cc(C(=O)N2CCOCC2)c2ccccc2n1`, the Potency result is “inactive”. Regarding `O=C(CSc1nc(C2CC2)nc2ccccc12)Nc1cccc(O)c1`, the Potency result is “inactive”. The same measure for `COc1cc(C(=O)OC(C)C(=O)NCC2CCCCC2)cc(NC(=O)c2ccco2)c1OC` (configuration not stated): 20.6 µM (active); for `CCC(C)n1[nH]c(=O)c2c(C)cc(C)nc21` (configuration not stated): “inactive”; for `Cc1cccc(N2CCN(S(=O)(=O)c3ccc(-c4cc(C)no4)s3)CC2C)c1` (configuration not stated): “inactive”. For the molecule `CCCC(C)c1nnc(NC(=O)C2CC(=O)N(c3ccc(OCC)cc3)C2)s1` (configuration not stated), the Potency entry was “inactive”. Consider `CC(C)c1cc(C(=O)N/N=C/C(Br)=C/c2ccccc2)n[nH]1`, for which the Potency was 2.59 µM (active). In the case of `COc1cc2ccccc2cc1C(=O)Nc1ccncc1`, the Potency result is “inactive”. Consider `Cc1nn2c(=O)cc(COC(=O)c3ccc(NC(=O)C(C)(C)C)cc3)nc2s1`, for which the Potency was 18.4 µM (active). Consider `COC(C[C@@H](O)C[C@H](O)[C@H](C)OCc1ccccc1)OC`, for which the Potency entry was “inactive”. For the molecule `COc1cc(C)c(C)cc1S(=O)(=O)N1CCCc2ccccc21`, the Potency is 16.4 µM (active). `CCOc1ccc(C(CC(=O)O)n2cnnn2)cc1OC` (configuration not stated): the Potency result is “inactive”. The same measure for `Cc1cccc(C(=O)Nc2ccccc2-c2nnn(CC(=O)Nc3ccc4c(c3)OCCO4)n2)c1`: “inactive”; for `CC(C)Nc1ccc(-n2nc3ccccc3[n+]2[O-])cc1`: “inactive”. With `Cc1cc(=O)oc2cc(NC(=O)C(C)Oc3ccccc3)ccc12` (configuration not stated) the entry was “inactive”; with `CCCC(=O)N(CCN1CCOCC1)c1nc2ccc(OCC)cc2s1`, “inactive”; with `COc1cccc(-n2c(=O)c3c(C)c(C(=O)N(C)C)sc3n(Cc3cccc(C)c3)c2=O)c1`, “inactive”. Take `Clc1ccc(C=NC23CN4CN(CN(C4)C2)C3)cc1`: the Potency entry is “inactive”.

Turning to `Cn1c(=O)n(C)c(=O)n(CC(=O)N2CCCCC2)c1=O`, the Potency result was “inactive”. The same measure for `CCOC(=O)N1CCC(NC(=O)CCc2cn(C)c3ccccc23)CC1`: “inactive”; for `Cc1nnc(SCC(=O)N2CCN(c3ccccc3)CC2)n1-c1ccccc1`: “inactive”; for `CC1CCCCC1NC(=O)COC(=O)Cc1ccc(Br)cc1` (configuration not stated): “inactive”. With `Cc1ccc(Cn2c(=O)n(CCCC(=O)NCc3ccccc3Cl)c(=O)c3ccccc32)cc1` the entry was “inactive”; with `CN1CCCCCC1C(=O)NCCN1Cc2ccccc2OC(c2ccsc2)C1` (configuration not stated), “inactive”; with `CCOc1cccc(NC(=O)C2CCCN(S(=O)(=O)c3ccc(OC)cc3)C2)c1` (configuration not stated), 23.1 µM (active). With `Cc1ccc(S(=O)(=O)N2CCc3cc(C(=O)Nc4ccc(Cl)cc4C)ccc32)cc1` the entry was “inactive”; with `NS(=O)(=O)c1cccc(NC(=O)CC23CC4CC(CC(Br)(C4)C2)C3)c1`, “inactive”.

As for `C[C@H]1CN([C@@H](C)CO)C(=O)c2cc(-c3cccc(F)c3)cnc2O[C@@H]1CN(C)S(C)(=O)=O`, the Potency result is “inactive”. With `O=C1c2cccc(OCC(=O)N3N=C(c4cccs4)CC3c3ccc(F)cc3)c2CCN1Cc1ccccc1` (configuration not stated) the figure was 9.2 µM (active); with `C=CCOc1ccc(/C=C2\SC(=S)N(CCC(=O)O)C2=O)cc1`, “inactive”. Regarding `Cc1cccc2[nH]c(CN(C)C(=O)C3CCC(=O)N(CCc4ccccc4)C3)nc12` (configuration not stated), the Potency entry was “inactive”. The same measure for `CSc1cccc(NC(=S)N(C(C)C)C(C)c2ccccn2)c1` (configuration not stated): 8.2 µM (active). Turning to `COc1ccccc1N(CC(=O)N/N=C(\C)c1ccccc1O)S(=O)(=O)c1ccc(C)cc1`, the Potency is 1.64 µM (active). The same measure for `CC12CCC(=O)N1C(C(=O)Nc1ccc(F)c(F)c1F)CS2` (configuration not stated): “inactive”.

Regarding `O=C(CN1CCCCC1)Nc1ccccc1C(=O)NC1CC1`, the Potency result is “inactive”. The same measure for `COc1ccc(CCNC(=O)COC(=O)Cc2cc(OC)c(OC)c(OC)c2)cc1`: “inactive”; for `C=CCn1c(=N)n(CC(O)COc2ccc(OC)cc2)c2ccccc21` (configuration not stated): 20.6 µM (active); for `CC1(C(=O)NS(=O)(=O)Cc2cccc(Cl)c2)CCN1C(=O)Cc1ccccc1` (configuration not stated): “inactive”. With `COc1cccc(CNC(=O)CCCC(=O)Nc2cccc([N+](=O)[O-])c2)c1` the entry was “inactive”.

As for `CCOC(=O)N1CCN(C(=O)c2ccc(S(=O)(=O)c3ccc(C)cc3)c(NC(C)=O)c2)CC1`, the Potency entry is “inactive”. With `O=C1c2ccccc2C(=O)C1c1ccccc1` the entry was “inactive”; with `COc1ccccc1OCCOc1ccc(/C=C2\C(=N)N3N=C(C)SC3=NC2=O)cc1`, “inactive”. With `Cc1nn(Cc2ccccc2)c(C)c1C(=O)NCCCN1CCCC1=O` the entry was “inactive”; with `CCOc1cc(/C=N/Nc2cc(C)nc3ccc(C)cc23)ccc1O`, 25.9 µM (active). The same measure for `CCOC(=O)c1sc(-c2cccc([N+](=O)[O-])c2)cc1N`: “inactive”; for `CC(NC(=O)CN1CCN(Cc2ccc(Cl)cc2)C1=O)c1ccc2c(c1)OCCO2` (configuration not stated): “inactive”; for `CC1=C(C(N)=O)C(c2ccc(F)cc2)n2nc(CCCO)nc2N1` (configuration not stated): “inactive”. For `O=C1CN(C(=O)COC(=O)/C=C/c2ccc(F)cc2)c2ccccc2N1`, the Potency entry is “inactive”. With `CC(C)CCn1cnc2c1c(=O)n(CC(=O)NC(N)=O)c(=O)n2Cc1ccccc1` the entry was “inactive”; with `CCN(CC)CCC(c1ccc2c(c1)OCO2)c1c(OC)cc(OC)c2c(-c3ccccc3)cc(=O)oc12` (configuration not stated), 20.6 µM (active); with `Fc1ccccc1Cc1ccc(Cl)nn1`, “inactive”. With `COc1ccc(NC(=O)N2CCCn3nc(C)cc32)cc1OC` the entry was “inactive”; with `O=C(NCc1ccc(Cl)cc1)c1ccc2c(c1)nnn2C1CCCC1`, “inactive”; with `CCCCN(C)CCCNC(=O)c1cc(-c2cccs2)nc2ccccc12`, 29.1 µM (active). The same measure for `Cn1cc(CN2CCCCC2c2ccccn2)c(-c2ccc3c(c2)OCCO3)n1` (configuration not stated): “inactive”; for `CC(=O)N1CC2(C)CN(C(C)=O)CC(C)(C1)C2=O`: “inactive”.

With `CC(C)(C)C1CCC(OC(=O)CCC(=O)Nc2ccccc2)CC1` (configuration not stated), the Potency result was “inactive”. As for `COc1cccc2c1cc1c(=O)n(CC(=O)N3CCN(c4cccc(Cl)c4)CC3)nc(C)n12`, the Potency result is “inactive”. With `Cc1ccc(S(=O)(=O)N(CC(=O)N2CCc3ccccc3C2)c2cccc(Cl)c2)cc1` the figure was 20.6 µM (active); with `O=C(NCc1ccc(F)cc1)C1CCN(C(=O)Nc2ccc(F)cc2)CC1`, “inactive”. Regarding `COc1ccc(CNC(=O)c2c(C)cc(=O)oc2C)cc1OC`, the Potency entry is “inactive”. With `CCC(C)C(=O)Nc1ccccc1N1CCN(c2ccc(F)cc2)CC1` (configuration not stated) the figure was 20.6 µM (active); with `CCOc1ccc(CN2CCN(Cc3c[nH]c4ccccc34)CC2)cc1`, 5.8 µM (active); with `O=C(CSc1nncn1-c1cccnc1)N1CCOCC1`, “inactive”. The same measure for `CCOC(=O)COc1nc(C)cc(C(F)(F)F)c1C#N`: “inactive”; for `Cc1ccc(C(=O)NC2CCN(C(=O)Nc3ccccc3Cl)CC2)cc1`: “inactive”. As for `O=C(N/N=C/c1ccc([N+](=O)[O-])o1)c1cccc(S(=O)(=O)N2CCOCC2)c1`, the Potency is 18.4 µM (active). The same measure for `Cc1ncoc1C(=O)NCCC(c1ccccc1)c1ccccc1`: “inactive”; for `CN(C)c1ccc(NC(=O)c2ccncc2)c2ccccc12`: “inactive”; for `CC(NC(=O)Nc1ccccc1)C(c1cccs1)N1CCN(c2ccccc2)CC1` (configuration not stated): 23.1 µM (active).

For `COC(=O)c1ccccc1NC(=O)c1ccccc1NS(C)(=O)=O`, the Potency result is “inactive”. The same measure for `Cc1cccc([C@H]2[C@@H]3C=CC[C@@H](C)[C@@H]3C(=O)N2Cc2ccccc2)c1`: 14.6 µM (active); for `CN=C1SC(CC(=O)Nc2ccc(C(=O)O)cc2)C(=O)N1C` (configuration not stated): “inactive”; for `Cc1ccc(OCc2n[nH]c(=S)n2-c2ccccc2)cc1`: “inactive”. The same measure for `Oc1ccc(/C=N/N(Cc2ccccc2)c2ccccc2)cc1`: “inactive”.

As for `CC1=C(C/C=C(\C)CCCC(C)CCCC(C)CCCC(C)C)C(=O)c2ccccc2C1=O` (configuration not stated), the Potency result is “inactive”. On to `COc1ccccc1-c1cc2nc(NCc3cccc(Cl)c3)ccn2n1`, for which the Potency is 18.4 µM (active). As to `CCc1ccc2ncc3c(-c4ccc(C)cc4)nn(CC(=O)NCc4ccccc4)c3c2c1`, the Potency result was “inactive”.

As to `COc1ccccc1C(=O)NC(=O)COC(=O)c1ccco1`, the Potency entry was “inactive”. With `CCC(NC(=O)C1CCCC1)c1ccc(C)cc1` (configuration not stated) the entry was “inactive”; with `COc1ccc(CNC(=O)COC(=O)C(CCSC)N2C(=O)c3ccccc3C2=O)cc1` (configuration not stated), “inactive”; with `COc1ccc(C(=O)NCc2cn3ccccc3n2)cc1`, “inactive”. The same measure for `CCOC(=O)N1CCN(CC(=O)c2c(C)[nH]c3ccccc23)CC1`: 18.4 µM (active); for `CCCc1cc(=O)oc2c(C)c(O)c(CN3CCCCC3)cc12`: “inactive”; for `CCOC(=O)c1c(NC(=O)CN2C(=O)NC3(CCC(C)CC3)C2=O)sc(C)c1CC` (configuration not stated): “inactive”.

Turning to `OCC[C@H]1C[C@@H](O)[C@H](O)[C@]2(OCCCc3ccccc32)O1`, the Potency result was “inactive”. On to `O=S(=O)(Nc1ccccc1Br)c1cccs1`, for which the Potency result was “inactive”. With `CC(=O)c1cccc(NC(=O)Nc2ccc(C)cc2)c1` the entry was “inactive”; with `CC(C)=CCN1CCN(CCCc2ccccc2)CC1CCO` (configuration not stated), “inactive”. `C[C@H](NC(=O)c1nc[nH]c1C(=O)NCC(=O)OC(C)(C)C)c1ccccc1`: the Potency result is “inactive”. With `CCC(=O)N1CCC(C)(C(=O)Nc2cc(OC)c(OC)c(OC)c2)C1` (configuration not stated) the entry was “inactive”. The same measure for `O=c1[nH][nH]c(C(F)(F)F)c1C=NCc1ccccc1Cl`: “inactive”.
